# Assay outcomes as filed in PubChem.
# The list is not random: actives were taken first. Their share in the collection is about 19%.
# Pf growth 96h: P. falciparum growth inhibition at 96 hour, primary screen for plastid delayed-death inhibitors. actives 6.9% (n = 320,000). Potency, µM (doses to about 28.7 µM), for inactives: at the top dose activity change, negative = inhibition, hits mostly inhibitors. P. falciparum luciferase reporter growth, 96 h; further: potency means the concentration at half of the fitted maximal effect; on the % scale 0 is the no-effect control and ±100 the full control effect
#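 Erythrocytes infected with luciferase-expressing P. falciparum were dispensed at 2% hematocrit and 0.05% parasitemia (final), then incubated with compounds 96 hours at 37 C in 5% CO2. Luminescence after detection reagent addition reported growth.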
# AMA1 RON2 block: inhibitors of Plasmodium falciparum AMA1-RON2 interaction; AlphaScreen AMA1-biotinylated RON2 peptide binding; Potency, µM (doses to about 58.2 µM), for inactives: at the highest dose activity change, negative = inhibition, most hits filed as inhibitors; actives 0.2% (n = 360,000); AID 720542;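 further: potency means the concentration at half of the fitted maximal effect; 0% = vehicle wells and -100% = peptide control; nearly all actives have a fitted effect of over 45% in size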
#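 AMA1 (3D7) with his tag at 25 nM final met compounds first, then biotinylated RON2 peptide at 25 nM; detection used donor plus acceptor beads, 10 µg/mL apiece, read by AlphaScreen after 30 min at room temperature.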
# Cycloheximide cs: counter-screen hit for Shiga toxin inhibitors, cycloheximide. AID 2314. max response, %. cell reporter, cycloheximide protein synthesis inhibition counterscreen. actives 12% (n = 300,000); in the data active means max response mostly above about 13%, no sharp cut-off; inactive means mostly below about 14%; further: read at 38.3 µM for the half of the compounds with a filed dose; 0% is about no effect
# Pf growth 48h: P. falciparum growth inhibition at 48 hours (one generation); P. falciparum luciferase growth in erythrocytes, 48 h; Potency, µM (series often up to 28.7 µM), for inactives: top-dose activity change, negative = inhibition, most hits filed as inhibitors; actives 5.9% (n = 310,000); further: potency means the concentration at half of the fitted maximal effect; on the % scale 0 is the no-effect control and ±100 the full control effect
#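 Firefly luciferase activity from engineered P. falciparum reports growth; inhibitors lower the luminescent signal. Cultures contained 2% hematocrit erythrocytes at 0.1% final parasitemia.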
# Shiga toxin inh: blocks Shiga toxin action in Vero cells | AID 2315 | Vero cells, Shiga toxin protein synthesis inhibition reporter | actives 9.2% (n = 290,000) | inhibition, % at 38.7 µM; in the data active means inhibition mostly above about 28%, no sharp cut-off; inactive means mostly below about 43%; further: 0% is about no effect
# SARS PLpro yeast: SARS-CoV PLP inhibition in yeast | S. cerevisiae expressing SARS-CoV PLpro, growth rescue | Potency, µM (top dose mostly 32.9 µM), for the others: at the top dose activity, positive = growth rescue, actives largely listed as activators | actives 0.19% (n = 330,000) | AID 485353; calls by dose curve; further: potency means the concentration at half of the fitted maximal effect; 0% is about no effect; nearly all actives have a fitted effect of over 55% in size
# An asterisk follows results filed as active; u = inconclusive; x = not tested or not shown; + = active, no number; [ ] = dose if it differs, or a comment. Unless noted, the call rests on the fitted dose curve; in most records, active means well fitted curve in the direction sought with a large enough effect; inconclusive means small, poorly fitted or top-dose-only effect, or another doubt; inactive means no such curve, though single readings can be large; an effect the other way counts as inactive or inconclusive.
SMILES,Pf growth 96h,AMA1 RON2 block,Cycloheximide cs,Pf growth 48h,Shiga toxin inh,SARS PLpro yeast
COCCCn1c(=O)c2sccc2n(Cc2cc(C(=O)OC)ccc2OC)c1=O,30.8%,2.5%,-1.3,u,-11.5,0.5%
O=c1oc2ccccc2c(Nc2ccc3ccccc3c2)c1[N+](=O)[O-],u,51.7%,21.9*,u,105.0,-23.0%
Fc1cccc(Cn2cc(C(=S)N3CCCCC3)c3ccccc32)c1,u,u,1.1,11.7µM*,0.9,-9.5%
CCOc1ccc(C2C(C(=O)c3cccs3)=C(O)C(=O)N2Cc2cccnc2)cc1OC (centres undefined),-6.5%,-14.9%,34.1*,14.4%,59.8*,0.1%
O=C(CCc1ccc(S(=O)(=O)N2CCOCC2)cc1)Nc1ccc(F)cc1[N+](=O)[O-],x,-6.5%,x,x,x,-6.3%
COc1ccc(OC)c(C(=O)N2CCCC(Nc3ccc(F)cc3)C2)c1 (centres undefined),97.4%,-2.3%,8.8,-9.5%,-14.7,-1.1%
COc1ccc(OCc2cc(C(=O)O)c(C)o2)cc1,96.5%,x,33.0*,122.7%,26.4,1.0%
CC1CCCN(c2sc(S(C)(=O)=O)nc2S(=O)(=O)c2ccc(Cl)cc2)C1 (centres undefined),13.1µM*,-8.2%,-1.7,u,-5.8,0.2%
O=C1NCN(c2ccccc2)C12CCN(CCCC(c1ccc(F)cc1)c1ccc(F)cc1)CC2,3.7µM*,-10.7%,-3.1,1.9µM*,-7.1,-6.9%
Cc1ccc(Cc2nnc3n(-c4cccc(C)c4)nc(C(=O)c4ccccc4)n3c2=O)cc1,3.7µM*,0.6%,-4.2,5.22µM*,-3.5,0.9%
C=CCc1ccccc1OCC(O)CNC(C)C (centres undefined),u,10.0%,-3.6,13.5µM*,-12.4,-0.4%
CCOC(=O)C1=C(N)N(c2ccccc2)C2=C(C(=O)CCC2)C1c1cccnc1 (centres undefined),5.22µM*,21.0%,-4.2,-20.2%,-10.7,4.0%
COc1cc(C(O)P(=O)(OC2CCCCC2)c2ccc(N(C)C)cc2)cc(OC)c1OC (centres undefined),13.1µM*,3.3%,-1.3,u,-9.9,9.8%
Clc1ccc(Cn2nnc(-c3ccc(CN4CCOCC4)cc3)n2)cc1,-7.1%,-7.7%,0.4,-18.7%,-23.7,-9.9%
COc1ccccc1NC(=S)Nc1cccc(F)c1,u,0.3%,0.9,9.7%,1.3,15.9%
Cc1ccc(S(=O)(=O)N2CCCN(c3nccc(C(F)(F)F)n3)CC2)cc1,14.8%,1.0%,-1.2,-2.4%,2.1,-2.4%
CN(Cc1ccccc1)C(=O)[C@@H]1CCCN1C(=O)[C@@H]1CCCN1C(=O)c1cccc(Cl)c1,x,-3.7%,x,x,x,x
Cc1nn(C)c(C(=O)Nc2ccc3c(c2)OCO3)c1[N+](=O)[O-],u,29.2%,21.0*,-7.4%,36.4,-5.7%
Cc1cccc(C)c1NC(=O)CNC(=O)C(C)N(C)CC(=O)Nc1ccc(F)cc1 (centres undefined),-25.4%,51.1%,x,-2.8%,x,-1.3%
N/C(Cc1nc2ccccc2s1)=N\O,u,84.5%,30.6*,u,108.2*,-0.7%
S=C(NN=C1C2CC3CC(C2)CC1C3)Nc1ccccc1,10.4µM*,49.6%,52.8*,x,146.0*,13.0%
Cc1cc(C(=O)Nn2c(-c3ccc(Br)cc3)nc3ccccc3c2=O)ccc1[N+](=O)[O-],7.6%,3.2%,-3.1,-5.9%,-6.8,-24.6%
NC1CCN(c2nc3c(cc2F)c(=O)c(C(=O)O)cn3-c2ccc(F)cc2F)C1 (centres undefined),1.07µM*,9.4%,x,3.79µM*,x,x
CCCCN1C(=O)C(C(=O)OCC)CC2=C1CCCC2=O (centres undefined),x,-5.9%,x,x,x,x
CCCc1cc(=O)oc2c(C)c(OCC(=O)NC3CCN(Cc4ccccc4)CC3)ccc12,13.1µM*,-2.8%,7.4,u,-14.2,3.8%
SMILES,Pf growth 96h,AMA1 RON2 block,Cycloheximide cs,Pf growth 48h,Shiga toxin inh,SARS PLpro yeast
CC1CCc2cc(F)cc3c(=O)c(C(=O)O)cn1c23 (centres undefined),u,18.5%,0.6,7.0%,-6.9,-0.3%
COc1ccccc1NC(=O)/C(=C/c1cccc([N+](=O)[O-])c1)c1ccccc1,31.3%,-7.6%,0.5,u,-6.0,23.5%
CC(C)C[C@H]1CN=C(Nc2ccccc2)N1CC1CCCC1,u,5.5%,-1.2,u,-10.1,6.4%
Cc1ccc(-c2ccc(CCC(=O)O)n2CC2CCCO2)cc1 (centres undefined),u,-5.6%,13.6*,-13.8%,-22.3,-0.7%
O=C(Nc1ccccc1)C(=O)c1cn(CC(=O)N2CCCCC2)c2ccccc12,10.4µM*,0.0%,13.8,-20.2%,24.2,2.1%
Cc1ccc(S(=O)(=O)NC(=O)Cn2nnc(-c3ccccc3)c2COc2ccc3ccccc3c2)cc1,x,3.0%,x,x,x,x
COc1ccc(-n2c(C)ccc2-c2ccccc2)cn1,u,-4.1%,13.5,u,x,-4.3%
CCCCN(CCCNC(=O)CN1C(=O)COc2ccc(S(=O)(=O)N3CCC(C)CC3)cc21)Cc1ccccc1,u,-4.7%,-4.2,u,-10.7,6.3%
COc1ccc(NS(=O)(=O)c2cc(NC(=O)c3ccc(=O)[nH]c3)ccc2C)cc1,-16.4%,2.5%,x,14.3%,x,0.8%
CCc1nc2ccc(C(=O)NCCCn3ccnc3)cn2c1N(CC)C(=O)NCCc1ccccc1,x,-3.2%,x,x,x,x
CCc1cccc(NC(=O)c2ccc(Br)o2)c1,14.2%,-4.8%,23.0*,15.6%,105.1*,-5.2%
Fc1cccc2sc(Nc3nc4ccccc4s3)nc12,32.6%,46.1%,55.7*,208.8%,69.2*,-19.1%
Cn1nccc1C(=O)N/N=C/c1cccnc1,-10.0%,12.1%,33.3*,11.0%,58.9*,1.1%
CC(=O)Nc1ccc(-n2c(C)ccc2-c2ccccc2)cc1,u,0.7%,-4.3,3.6%[0.00184 µM],-4.6,-7.4%
OC[C@@H]1CN(CCN2CCOCC2)C[C@H](n2cnc3c(Nc4ccccc4)ncnc32)O1,x,-6.2%,x,x,x,x
O[C@@H]1CCN2Cc3ccccc3N=C12,x,x,-1.2,x,9.8,x
COc1ccc(NC(=O)Cn2c(CCC(=O)O)ccc2-c2ccccc2)cc1,78.3%,-11.0%,-1.1,7.1%,16.3,1.8%
Cn1nccc1C(=O)N/N=C/c1ccccc1[N+](=O)[O-],104.9%,3.1%,32.3*,156.3%,79.9*,0.2%
OC[C@@H]1CN(Cc2ccc(Cl)cc2)C[C@H](n2cnc3c(NC4CC4)ncnc32)O1,x,-7.2%,x,x,x,x
Oc1ccc(Br)cc1/C=N/N1CCCCC1,148.1%,-4.3%,52.4*,95.3%,81.9*,0.2%
CCC(C)(C)C1CCC(=NNC(=S)Nc2ccccc2)CC1 (centres undefined),3.9%,4.2%,2.8,u,5.5,-0.6%
